Several values for one entry are separate records, joined by “and”; a condition that tells them apart may be missing. Equal entries are not always repeated. Results filed as inconclusive are left out. Some structures have more than one record in an assay (separate samples or runs), and their calls can disagree. Activity calls are given as the source filed them.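 How the source made its calls, unless noted: active means normalized viability below 100% at a tested concentration; inactive means the rest.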
Legend:
[1] = P. berghei load reduction in hepatocytes – cell-based, HepG2, luciferase luminescence, HepG2 viability, primary screen (AID 624349; in the data active means parasite load remaining mostly below about 12%, no sharp cut-off; inactive means mostly above about 10%;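 further: 100% = mean of DMSO negative control wells on the same plate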); settings: P. berghei liver stage in HepG2, luciferase luminescence, concentration not given here; parasite load remaining: stronger effect = lower value; viability: measured here: HepG2 viability without parasites
[2] = Wnt pathway potentiators raising nuclear beta-catenin – imaging, WNT3A-conditioned medium, mouse C2C12, NPC library, primary screen (AID 1117326; in the data active means nuclear beta-catenin stimulation mostly above about 4.2%, no sharp cut-off; inactive means mostly below about 10%); settings: stronger effect = higher value
[3] = stimulators of insulin release from INS-1E, primary screen, cell-based, 5 mM glucose, NPC library (AID 1117329;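 active means compound raises insulin release from rat beta cells at 5 mM glucose, no numeric limit stated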); settings: rat INS-1E insulin secretion, at 10 µM, stronger effect = higher value
[4] = growth inhibition of GSK3B-pretreated HCT116 cells – cell-based, CellTiter-Glo, 0.2 to 20 µM (AID 1117336;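 active means compounds lowering colon cancer cell viability after pretreatment blocking the GSK3B kinase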); settings: HCT116 viability after GSK3B inhibitor, at 20 µM, stronger effect = higher value
[5] = inhibition of endothelial tube formation, primary screen, imaging, VEGF stimulated, CD31 staining, tube area, NPC library (AID 1117340;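 active means compound that reduces growth-factor-driven endothelial tube area in a mixed cell culture, no cutoff stated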); settings: VEGF-stimulated ADSC/ECFC co-culture, at 10 µM, stronger effect = higher value
[6] = GLP1 release stimulators, primary, NCI-H716, NPC library (AID 1117341;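 active means compound raises GLP1 secretion from the human gut endocrine cells, with no numeric limit stated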); settings: NCI-H716 cells, at 10 µM, stronger effect = higher value
[7] = HCT116 colon cancer cell growth inhibition, primary screen, CellTiter-Glo luminescence, NPC library (AID 1117342;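 active means compounds that lower survival of HCT116 colon cancer cells in the luminescence readout, no numeric limit stated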); settings: at 20 µM (top of the series)
[8] = reduced SW480 viability measured with CellTiter-Glo, NPC library, primary (AID 1117343;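 active means compounds that lower viability of the colon cancer cells in the luminescence readout, with no numeric limit stated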); settings: CellTiter-Glo luminescence; at 20 µM (top of the series) unless noted
[9] = NPC library primary testing for decreased DLD-1 cell viability via CellTiter-Glo (AID 1117346;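 active means compounds that lower survival of DLD-1 colon cancer cells in the luminescence readout, no cutoff given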); settings: DLD-1 viability, CellTiter-Glo luminescence; at 20 µM (top of the series)
[10] = viability loss in pontine glioma line – cell-based, SU-DIPG-XXV, MIPE5.0, CellTiter-Glo, qHTS, dose response (AID 1347065; cut-off not given, nearly all actives have AC50 up to about 26 µM;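 further: cells exposed to compound for 48 hours before ATP readout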); settings: CellTiter-Glo ATP luminescence
[11] = JHH-DIPG-1 glioma cell viability, MIPE5.0 library, CellTiter-Glo luminescence, qHTS (AID 1347067; cut-off not given, nearly all actives have AC50 up to about 26 µM;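 further: cells exposed to compound for 48 hours before readout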); settings: JHH-DIPG-1 glioma viability, CellTiter-Glo ATP luminescence
[12] = growth inhibition of DIPG cells – cell-based, MIPE5.0 library, qHTS (AID 1347068; cut-off not given, nearly all actives have IC50 up to about 30 µM); settings: SU-DIPG-XXV viability
[13] = viability loss with induced miR-34 in A549 – imaging, A549 dox-inducible miR-34, nuclei and caspase counts, primary screen (AID 1347080;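 active means compounds whose cell count with miR-34 switched on is under 0.7 times the count with it off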); settings: A549 miR-34 inducible, Hoechst nuclei count, 48 h
[14] = MELAS cybrid and Rieske KO viability enhancers – cell-based, MELAS cybrids, Rieske KO mouse fibroblasts, CellTiter-Glo, primary screen (AID 1508586;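 active means mean z-score across replicates of 1.96 or higher in either the MELAS or the Rieske mutant cell line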;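 further: z relative to plate mean and SD of compound and empty wells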); settings: low glucose
[15] = galactose survival enhancers in mitochondrial complex I cybrids – cell-based, galactose medium, ATP luminescence, primary screen (AID 1645843;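 active means z-score of at least 1.8 in each of two replicates, scored against plate mean and spread of sample wells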;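 further: positive z means more ATP and so rescue of galactose-driven cybrid death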); settings: complex I mutant cybrid cells, 72 h, stronger effect = higher value
[16] = viability loss in pontine glioma line – cell-based, JHH-DIPG-1, MIPE4.0, CellTiter-Glo, qHTS, dose response (AID 1347062; cut-off not given, nearly all actives have AC50 up to about 27 µM); settings: JHH-DIPG-1 viability, CellTiter-Glo ATP luminescence
[17] = growth inhibition of DIPG cells – cell-based, MIPE4.0 library, CellTiter-Glo luminescence, qHTS (AID 1347066; cut-off not given, nearly all actives have AC50 up to about 30 µM;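 further: cells exposed to compound for 48 hours before readout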); settings: SU-DIPG-VI viability, CellTiter-Glo ATP luminescence
[18] = blockers of cellular phospholipid synthesis – cell-based, LOPAC library, screen 4, primary screen (AID 1347384; call rule not given here); settings: animal cells, phospholipid biosynthesis inhibition screen; at 10 µM
[19] = viability loss in pontine glioma line – cell-based, SU-DIPG-IV, MIPE4.0, CellTiter-Glo, qHTS, dose response (AID 1347063; cut-off not given, nearly all actives have AC50 up to about 30 µM;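 further: compound exposure lasted 48 hours before the viability readout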); settings: CellTiter-Glo ATP luminescence
[20] = drug combination growth inhibition, ovarian cancer – cell-based, oncology-focused library, rucaparib conditional, profiling panel (AID 1508598); settings: patient-derived ovarian cancer cells, CellTiter-Glo viability, 144 h, stronger effect = lower value
[21] = stronger effect = lower value, cell number ratio, induced over uninduced
[22] = measured here: relative caspase fold change +Dox/-Dox
[23] = measured here: total cells with miR-34 induction, stronger effect = lower value
[24] = measured here: total cells without miR-34 induction
[25] = MELAS cybrid survival, CellTiter-Glo 48 h, stronger effect = higher value
[26] = Rieske KO mouse fibroblast survival, CellTiter-Glo 72 h

CC(=O)O[C@@]12CO[C@@H]1C[C@H](O)[C@@]1(C)C(=O)[C@H](O)C3=C(C)[C@@H](OC(=O)[C@H](O)[C@@H](NC(=O)OC(C)(C)C)c4ccccc4)C[C@@](O)([C@@H](OC(=O)c4ccccc4)[C@H]21)C3(C)C
inactive: parasite load remaining [1] 80.3% | insulin secretion stimulation [3] -0.6% | GLP1 secretion stimulation [6] -0.5% | outcome [11] | outcome [12] | fold change [13, 21] 0.999 | z-score [14, 25] -1.22 | z-score [15] -0.435
0.541: z-score [14, 26]
2910: cell count [13, 23] | cell count [13, 24]
0.907: fold change [13, 22]
active: nuclear beta-catenin stimulation ([2]; at 10 µM) 66.2% | viability decrease [4] 71.8% | tube area decrease [5] 98.1% | inhibition of viability [7] 58.9% | viability decrease (inhibition) [8] 36.5% | viability decrease (inhibition) [9] 31.8% | AC50 [10] 0.00209 µM
49.3%: nuclear beta-catenin stimulation ([2]; stimulation, at 2 µM)
114%: viability [1]

Cc1c(C)c2c(c(C)c1O)CCC(C)(COc1ccc(CC3SC(=O)NC3=O)cc1)O2 (centres undefined)
active: viability decrease [4] 88.4% | tube area decrease [5] 99.4% | inhibition of viability [7] 55.4% | viability decrease (inhibition) [8] 110% | viability decrease (inhibition) [9] 101%
6090 and 11900 and 7450: cell count [13, 23]
0.891 and 4.13 and 1.35: fold change [13, 22]
207% and 95%: viability [1]
5600 and 12700 and 9040: cell count [13, 24]
inactive: parasite load remaining [1] 65.9% and 36.4% | nuclear beta-catenin stimulation ([2]; at 10 µM) 1.2% | insulin secretion stimulation [3] 1.4% | GLP1 secretion stimulation [6] 11.9% | outcome [16] | outcome [17] | outcome [11] | outcome [12] | fold change [13, 21] 1.09 and 0.933 and 0.824 | z-score [14, 25] -0.456 and 0.16 | z-score [15] 0.175
10.4%: nuclear beta-catenin stimulation ([2]; stimulation, at 2 µM)
0.0968 and -0.894: z-score [14, 26]

C[C@]12CC[C@@H]3c4ccc(O)cc4C[C@@H](CCCCCCCCCS(=O)CCCC(F)(F)C(F)(F)F)[C@H]3[C@@H]1CC[C@@H]2O (some centres undefined)
7310 and 7580: cell count [13, 24]
0.4%: nuclear beta-catenin stimulation ([2]; stimulation, at 2 µM)
active: viability decrease (inhibition) [8] 54%
1.73 and 1.2: fold change [13, 22]
-0.225 and 1.88: z-score [14, 26]
inactive: parasite load remaining [1] 12.8% | nuclear beta-catenin stimulation ([2]; at 10 µM) 1% | insulin secretion stimulation [3] 5.1% | viability decrease [4] -4.5% | tube area decrease [5] 16.2% | GLP1 secretion stimulation [6] -2.7% | inhibition of viability [7] 49.8% | viability decrease (inhibition) [9] 18.9% | outcome [16] | outcome [10] | outcome [17] | outcome [11] | outcome [12] | fold change [13, 21] 0.987 and 0.822 | outcome [18] | z-score [14, 25] -1.54 and 0.0305
121%: viability [1]
7220 and 6230: cell count [13, 23]
2.5 (active) and -0.155 (inactive): z-score [15]

COc1nc(N)nc2c1ncn2[C@@H]1O[C@H](CO)[C@@H](O)[C@@H]1O
0.8%: nuclear beta-catenin stimulation ([2]; stimulation, at 2 µM)
inactive: nuclear beta-catenin stimulation ([2]; at 10 µM) 2.7% | insulin secretion stimulation [3] -1.9% | viability decrease [4] -1.5% | tube area decrease [5] 5.7% | GLP1 secretion stimulation [6] 0.9% | inhibition of viability [7] -1.43% | viability decrease (inhibition) [8] -15.5% | viability decrease (inhibition) [9] -11.9% | outcome [16] | outcome [19] | outcome [17] | z-score [14, 25] 0.551 | viability ([20]; at 0.000305 µM, OCI-C5x cells, with rucaparib 10 µM, 100% = cells with rucaparib alone) 129% | viability ([20]; at 0.000305 µM, OCI-C5x cells, without rucaparib) 109% | viability ([20]; at 0.000305 µM, OCI-P5x cells, with rucaparib 20 µM, 100% = cells with rucaparib alone) 104% | viability ([20]; at 0.000305 µM, OCI-P5x cells, without rucaparib) 107% | viability ([20]; at 0.00122 µM, OCI-C5x cells, with rucaparib 10 µM, 100% = cells with rucaparib alone) 114% | viability ([20]; at 0.00122 µM, OCI-C5x cells, without rucaparib) 106% | viability ([20]; at 0.00122 µM, OCI-P5x cells, with rucaparib 20 µM, 100% = cells with rucaparib alone) 101% | viability ([20]; at 0.00122 µM, OCI-P5x cells, without rucaparib) 105% | viability ([20]; at 0.00488 µM, OCI-C5x cells, with rucaparib 10 µM, 100% = cells with rucaparib alone) 108% | viability ([20]; at 0.00488 µM, OCI-P5x cells, with rucaparib 20 µM, 100% = cells with rucaparib alone) 101% | viability ([20]; at 0.0195 µM, OCI-C5x cells, with rucaparib 10 µM, 100% = cells with rucaparib alone) 112% | viability ([20]; at 0.0195 µM, OCI-P5x cells, without rucaparib) 102% | viability ([20]; at 0.0781 µM, OCI-C5x cells, with rucaparib 10 µM, 100% = cells with rucaparib alone) 113% | viability ([20]; at 0.0781 µM, OCI-P5x cells, without rucaparib) 101% | viability ([20]; at 0.313 µM, OCI-C5x cells, with rucaparib 10 µM, 100% = cells with rucaparib alone) 101% | viability ([20]; at 1.25 µM, OCI-C5x cells, with rucaparib 10 µM, 100% = cells with rucaparib alone) 102%
active: viability ([20]; at 0.00488 µM, OCI-C5x cells, without rucaparib) 98% | viability ([20]; at 0.00488 µM, OCI-P5x cells, without rucaparib) 97.2% | viability ([20]; at 0.0195 µM, OCI-C5x cells, without rucaparib) 96.1% | viability ([20]; at 0.0195 µM, OCI-P5x cells, with rucaparib 20 µM, 100% = cells with rucaparib alone) 94% | viability ([20]; at 0.0781 µM, OCI-C5x cells, without rucaparib) 99.7% | viability ([20]; at 0.0781 µM, OCI-P5x cells, with rucaparib 20 µM, 100% = cells with rucaparib alone) 94.2% | viability ([20]; at 0.313 µM, OCI-C5x cells, without rucaparib) 90.4% | viability ([20]; at 0.313 µM, OCI-P5x cells, with rucaparib 20 µM, 100% = cells with rucaparib alone) 98% | viability ([20]; at 0.313 µM, OCI-P5x cells, without rucaparib) 97% | viability ([20]; at 1.25 µM, OCI-C5x cells, without rucaparib) 83.3% | viability ([20]; at 1.25 µM, OCI-P5x cells, with rucaparib 20 µM, 100% = cells with rucaparib alone) 90.5% | viability ([20]; at 1.25 µM, OCI-P5x cells, without rucaparib) 90.1% | viability ([20]; at 5 µM, OCI-C5x cells, with rucaparib 10 µM, 100% = cells with rucaparib alone) 92.9% | viability ([20]; at 5 µM, OCI-C5x cells, without rucaparib) 84.3% | viability ([20]; at 5 µM, OCI-P5x cells, with rucaparib 20 µM, 100% = cells with rucaparib alone) 80.3% | viability ([20]; at 5 µM, OCI-P5x cells, without rucaparib) 90%
0.487: z-score [14, 26]

CC1=C(C)C(=O)C(CCCCC#CCCCC#CCO)=C(C)C1=O
7960 and 3280 and 9410: cell count [13, 24]
216%: viability [1]
inactive: parasite load remaining [1] 55.8% | nuclear beta-catenin stimulation ([2]; at 10 µM) 2.7% | insulin secretion stimulation [3] 2.7% | tube area decrease [5] 16% | GLP1 secretion stimulation [6] 5% | fold change [13, 21] 1.02 and 0.926 and 0.838 | outcome [18] | z-score [14, 25] 0.195 | z-score [15] -1.52 and -1.61
8160 and 3040 and 7890: cell count [13, 23]
1.5 and 0.952 and 1.53: fold change [13, 22]
-1.24: z-score [14, 26]
active: viability decrease [4] 96% | inhibition of viability [7] 87.4% | viability decrease (inhibition) [8] 126% | viability decrease (inhibition) [9] 54.6%
-0.7%: nuclear beta-catenin stimulation ([2]; stimulation, at 2 µM)

CCCS(=O)c1ccc2nc(NC(=O)OC)[nH]c2c1 (centres undefined)
-1.8%: nuclear beta-catenin stimulation ([2]; stimulation, at 2 µM)
0.991 and 1.16: fold change [13, 22]
83%: viability [1]
inactive: parasite load remaining [1] 34.6% | nuclear beta-catenin stimulation ([2]; at 10 µM) 4.7% | insulin secretion stimulation [3] 0.2% | tube area decrease [5] 20.1% | GLP1 secretion stimulation [6] 0.6% | viability decrease (inhibition) [9] 29.6% | outcome [11] | outcome [12] | fold change [13, 21] 0.922 and 0.972 | z-score [14, 25] -0.274 and -0.499 | z-score [15] 0.54
0.419 and -0.334: z-score [14, 26]
7350 and 6760: cell count [13, 24]
6780 and 6570: cell count [13, 23]
active: viability decrease [4] 71.2% | inhibition of viability [7] 65.2% | viability decrease (inhibition) [8] 87.9% | AC50 [19] 14.8 µM | AC50 [10] 23.5 µM

From PubChem BioAssay
